We go through 10 compounds from PubChem BioAssay (NCATS).

Molecules are shown by their SMILES. Inconclusive results are not listed. Calls of active or inactive are those of the source. Calls follow the shape of the dose curve; as a rule, active = well fitted cell-killing curve with a large enough effect; inconclusive = small, poorly fitted or top-dose-only effect, or effect the other way; inactive = no such curve, though single readings can be large or run the other way.
Potency is read from the fitted curve at half-maximal effect.

This experiment in a line: qHTS of pediatric cancer cell lines to identify multiple opportunities for drug repurposing: Confirmatory screen for SJ-GBM2 cells (AID 1347116).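 Also: 48 hour compound exposure; nearly all actives have a fitted effect of over 60% in size.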 As to conditions: SJ-GBM2 glioblastoma cells, viability; series mostly up to 45.9 µM; activity change, negative = cytotoxic: at the top concentration. From the text:
Drug repurposing or repositioning has been offered as a strategy for drug development in oncology programs. This approach has special potential for childhood cancers and other rare or orphan diseases, where the expected return on new drug development has been a disincentive to pharmaceuticals.
In this project we exploit the poly-pharmacology of drugs to discover new indications via phenotypic screening of a panel of 19 well-characterized cell lines derived from solid tumors seen in children and adolescents. The goal is to identify approved drugs with previously unrecognized anticancer properties that has the potential to reveal new mechanisms and biological processes involved in carcinogenesis or drug resistance. We employed a titration-based paradigm (quantitative high-throughput screening or qHTS), where all compounds were tested at multiple concentrations for their effect on cell viability. Concentration-response curves (CRCs) were derived directly from the primary screen, and both potency and efficacy values were used to identify compounds with robust bioactivity profiles. We screened the NIH Chemical Genomics Center (NCGC) Pharmaceutical Collection (NPC) and Mechanism Interrogation Plate (MIPE) small molecule collections of approved and investigational compounds against these cell lines; and measured metabolically active cells after 48 hours of compound treatment as a proxy for cell viability.
Assay Submitter: Nathalia J. Martinez, National Center for Advancing Translational Sciences, National Institutes of Health, Rockville, MD, USA; email: natalia.martinez@nih.gov
[1] Shen, M et al. Quantitative high-throughput phenotypic screening of pediatric cancer cell lines identifies multiple opportunities for drug repurposing. Oncotarget 2017 Dec 19;9(4):4758-4772. PMID 29435139.
The cells were obtained from University of North Carolina (UNC), Pediatric Preclinical Testing Program (PPT), and Coriell Institute (CI).
qHTS cell viability assay:
Cells were assayed in growth media at a density of 500-1,000 cells/well. Five microliters of cells were dispensed into 1,536-well, white, solid-bottom, TC-treated plates (Greiner Bio One) using a multidrop dispenser and incubated at 37 degrees C, 5% CO2, under a humidified atmosphere for 5 hours. Twenty-three nanoliters of compounds and controls (neutral control DMSO or positive control bortezomib at final concentration of 2.3 µM) were subsequently transferred by Kalypsys pintool. For primary screens, the MIPE collection was tested at 11-point dilutions (final concentrations range from 0.78 nM to 46 µM) and the NPC collection at 8-point dilutions (final concentrations range from 0.59 nM to 46 µM). Compounds tested in follow-up screens were assayed at 11-point dilutions. Cells were incubated for 48 hours, followed by addition of 3 uL of CellTiter-Glo (Promega). After a 15 min incubation at room temperature, samples were analyzed for luminescence intensity using a ViewLux High-throughput CCD imager equipped with clear filters.
In general terms: qHTS replaces the single test concentration by a dilution series.
For `COC(=O)C1=CCCN(C)C1`, the result was inactive.

`CCCCCCCCC(=O)NCc1ccc(O)c(OC)c1`: the compound was called inactive.

As to `CN1[C@@H]2CC[C@H]1CC(OC(=O)c1cc(Cl)cc(Cl)c1)C2` (stereo not given in full), the “activity change, negative = cytotoxic” value is 12.1% (inactive).

On to `CC[n+]1c(-c2ccccc2)c2cc(N)ccc2c2ccc(N)cc21`, for which the Potency is 3.69 µM (active).

For the compound `ClC1=C(Cl)C2(Cl)C(CBr)CC1(Cl)C2(Cl)Cl` (stereo not given), the “activity change, negative = cytotoxic” value was 1.57% (inactive).

For `Cc1ccc([N+](=O)[O-])[c]2c1[O][Hg]2`, the Potency is 4.14 µM (active).

In the case of `CN(C)C(=S)SSC(=S)N(C)C`, the Potency was 8.27 µM (active).

Consider `C[C@@H]1O[C@@H](O[C@@H]2C=C3CC[C@@H]4[C@H](CC[C@]5(C)[C@@H](c6ccc(=O)oc6)CC[C@]45O)[C@@]3(C)CC2)[C@H](O)[C@H](O)[C@H]1O`, for which the Potency is 0.0465 µM (active).

Consider `COc1ccc2c(C(=O)c3ccc(Cl)cc3)c(C)n(CC(=O)O)c2c1`, for which the result was inactive.

Turning to `C[C@@H]1C[C@@H]([C@H](O)CC2CC(=O)NC(=O)C2)C(=O)[C@@H](C)C1`, the Potency was 2.33 µM (active).
